Consider eight compounds from PubChem BioAssay (NCI).

SMILES strings stand for the structures. This is part of a sample that, as a whole, favours compounds with a hit. Of some 83,000 tested, about 20% had one in any assay.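 How to read the values: 0–100, growth inhibition (40 = 60% inhibited); 0, no net growth; -100 to 0, cell death (-40 = 40% of starting cells died; -100 = all dead).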 Values without a mark were called inactive. Calls of active or inactive are those of the source. Rule for the calls: active = growth percent below 10; inactive = the rest.

Among the test systems are SK-MEL-2 melanoma; EKVX NSCLC; SN12C renal; UO-31 renal; TK-10 renal; ACHN renal; CAKI-1 renal; CCRF-CEM leukemia; MOLT-4 leukemia; SR leukemia; RPMI-8226 leukemia; OVCAR-8 ovarian; OVCAR-5 ovarian; OVCAR-4 ovarian; SK-OV-3 ovarian; IGROV1 ovarian; OVCAR-3 ovarian; HS 578T breast; NCI/ADR-RES ovarian; A498 renal.
Common to all, as to experiment: NCI-60 one-dose screen, 48 h (100 = growth as untreated, 0 = no growth, -100 = all killed)
Common to all, as to settings: 10 µM unless noted

For `Nc1cc(-c2ccc(Cl)cc2)nn1-c1nc(-c2ccc(Br)cc2)cs1`, the growth in the assay on SK-MEL-2 melanoma is 96.9%; in the assay on EKVX NSCLC, 93.6%; with SN12C renal, 97.7%; with UO-31 renal, 93.4%; in the assay on TK-10 renal, 96.4%; in the assay on ACHN renal, 101%. The growth with CAKI-1 renal is 97.8%; with CCRF-CEM leukemia, 104%; with MOLT-4 leukemia it was 103%; in the assay with SR leukemia, 91.3%; in the assay with RPMI-8226 leukemia, 100%; in the assay on OVCAR-8 ovarian, 103%. Further, the growth was 93.7% in the assay on OVCAR-5 ovarian; 103% with OVCAR-4 ovarian; 92.4% with SK-OV-3 ovarian; 99.9% in the assay with IGROV1 ovarian; 106% in the assay on OVCAR-3 ovarian; 98% with HS 578T breast. Besides, the growth with NCI/ADR-RES ovarian was 105%.
Regarding `Cc1c2ccncc2c(C)c2c1c1ccccc1n2CCCCCC(=O)O`, the growth in the assay with SK-MEL-2 melanoma was 92.4%; in the assay with EKVX NSCLC it was 90.3%; in the assay on SN12C renal, 94.2%; in the assay on UO-31 renal, 56.7%; in the assay with TK-10 renal, 128%; in the assay on ACHN renal, 82.9%. The growth in the assay with CAKI-1 renal is 91.1%; in the assay with CCRF-CEM leukemia it was 94.1%; in the assay on MOLT-4 leukemia, 74.8%; in the assay with SR leukemia, 65.1%; in the assay with RPMI-8226 leukemia it was 86.3%; in the assay on OVCAR-8 ovarian it was 79.5%. Moreover, the growth in the assay on OVCAR-5 ovarian was 109%; in the assay on OVCAR-4 ovarian, 94.3%; in the assay with SK-OV-3 ovarian, 95.6%; in the assay on IGROV1 ovarian, 76.9%; with OVCAR-3 ovarian it was 93.1%; with HS 578T breast it was 88.5%. In the assay with NCI/ADR-RES ovarian, the growth is 80.1%.
For the compound `COc1cc2cc(Oc3ccc(NC(=O)Nc4ccc(Cl)c(Cl)c4)cc3)c(C)nc2cc1OCCN1CCCCC1`, the growth was 124% with SK-MEL-2 melanoma; 99.8% in the assay on EKVX NSCLC; 101% in the assay with SN12C renal; 88.2% with UO-31 renal; 133% in the assay with TK-10 renal; 106% in the assay with ACHN renal. The growth in the assay on CAKI-1 renal is 78%; with CCRF-CEM leukemia it was 9.57% (active); in the assay on MOLT-4 leukemia, 64.6%; in the assay with SR leukemia, -3.12% (active); with RPMI-8226 leukemia, 79.1%; with OVCAR-8 ovarian, 32.1%. For the same compound, the growth in the assay on OVCAR-5 ovarian was 137%; with OVCAR-4 ovarian it was -16.5% (active); in the assay on SK-OV-3 ovarian it was 119%; in the assay with IGROV1 ovarian it was 93.4%; in the assay with OVCAR-3 ovarian it was 105%; with HS 578T breast, 108%. In the assay with NCI/ADR-RES ovarian, the growth is 99.5%.
With `CN(C)C(=O)OCc1ccc2c(Cl)cc(Cl)c(O)c2n1`, the growth in the assay with SK-MEL-2 melanoma was 50.1%; in the assay on EKVX NSCLC, 30.5%; in the assay with SN12C renal it was 36.6%; in the assay with UO-31 renal it was 27.2%; in the assay on TK-10 renal, 64.2%; in the assay with ACHN renal it was 27.2%. Moreover, the growth in the assay on CAKI-1 renal is 18.6%; in the assay with A498 renal, 68%; in the assay on CCRF-CEM leukemia, 23%; in the assay with MOLT-4 leukemia, 22.1%; in the assay on SR leukemia, 34.3%; with RPMI-8226 leukemia it was 34.7%. The growth with OVCAR-8 ovarian is 22.6%; with OVCAR-5 ovarian, 77.4%; in the assay with OVCAR-4 ovarian, 20.8%; with IGROV1 ovarian, 40.9%; in the assay on OVCAR-3 ovarian it was 30.6%; in the assay with HS 578T breast it was 71.8%. In the assay on NCI/ADR-RES ovarian, the growth was 14.8%.
On to `C=C(C)[C@@H]1CC[C@]2(C#N)CC[C@]3(C)[C@H](CC[C@@H]4[C@@]5(C)CCCNC(C)(C)[C@@H]5CC[C@]43C)[C@@H]12`, for which the growth was 110% in the assay on SK-MEL-2 melanoma; 68.9% with EKVX NSCLC; 60.3% in the assay with SN12C renal; 71.8% in the assay on UO-31 renal; 118% in the assay with TK-10 renal; 94.6% in the assay with ACHN renal. The growth was 62.2% with CAKI-1 renal; 50.6% in the assay with CCRF-CEM leukemia; 40% in the assay on MOLT-4 leukemia; -26% (active) with SR leukemia; -18.6% (active) in the assay on RPMI-8226 leukemia; 82.7% with OVCAR-8 ovarian. Further, the growth with OVCAR-5 ovarian was 88.6%; in the assay on OVCAR-4 ovarian, 72.4%; in the assay with SK-OV-3 ovarian, 118%; with IGROV1 ovarian it was 46.4%; in the assay with OVCAR-3 ovarian, 70.1%; in the assay on HS 578T breast it was 91.8%. For the same compound, the growth with NCI/ADR-RES ovarian is 88.3%.
With `Cc1cc(=O)oc2cc(Oc3nc(-c4ccccc4)cn4c(-c5ccccc5)cnc34)ccc12`, the growth is 51.9% with SK-MEL-2 melanoma; 66.8% with EKVX NSCLC; 67.6% in the assay with SN12C renal; 40.8% with UO-31 renal; 80.5% in the assay on TK-10 renal; 48.6% with ACHN renal. Besides, the growth with CAKI-1 renal is 85.2%; with A498 renal it was 9.88% (active); with CCRF-CEM leukemia it was 77.6%; with MOLT-4 leukemia it was 58.5%; in the assay on SR leukemia, 54.5%; with RPMI-8226 leukemia it was 51%. Also, the growth was 61.6% in the assay on OVCAR-8 ovarian; 105% in the assay on OVCAR-5 ovarian; 60.7% in the assay on OVCAR-4 ovarian; 83.7% in the assay with IGROV1 ovarian; 76.6% with OVCAR-3 ovarian; 58.6% with HS 578T breast. For the same compound, in the assay with NCI/ADR-RES ovarian, the growth is 45.4%.
As for `C(=N\Nc1nnc2n1N=C(c1ccccc1)CS2)/c1ccc(OCc2ccccc2)cc1`, the growth in the assay with SK-MEL-2 melanoma is 104%; in the assay with EKVX NSCLC, 101%; in the assay with SN12C renal it was 98.6%; in the assay on UO-31 renal, 79.5%; in the assay with TK-10 renal, 98.2%; with ACHN renal it was 112%. Besides, the growth was 107% with CAKI-1 renal; 97.2% in the assay with CCRF-CEM leukemia; 92.8% in the assay with MOLT-4 leukemia; 93.4% in the assay with SR leukemia; 86.6% with RPMI-8226 leukemia; 102% in the assay with OVCAR-8 ovarian. The growth in the assay with OVCAR-5 ovarian is 114%; with OVCAR-4 ovarian it was 120%; with SK-OV-3 ovarian, 109%; with IGROV1 ovarian it was 99.6%; with OVCAR-3 ovarian, 113%; in the assay with HS 578T breast, 112%. Moreover, the growth with NCI/ADR-RES ovarian is 96.6%.
Regarding `COC(=O)[C@@H](Cc1c[nH]c2ccccc12)NC(=O)[C@H](Cc1ccccc1)NCc1ccncc1`, the growth with SK-MEL-2 melanoma was 77.7%; in the assay on EKVX NSCLC, 103%; in the assay on SN12C renal, 100%; in the assay on UO-31 renal, 71.9%; with TK-10 renal it was 98.1%; with ACHN renal it was 109%. In addition, the growth was 91.9% with CAKI-1 renal; 90.3% in the assay on CCRF-CEM leukemia; 92.5% in the assay on MOLT-4 leukemia; 99.2% in the assay with SR leukemia; 84.6% with RPMI-8226 leukemia; 89.1% with OVCAR-8 ovarian. Also, the growth in the assay with OVCAR-5 ovarian was 101%; in the assay on OVCAR-4 ovarian, 98.7%; in the assay on SK-OV-3 ovarian, 94%; in the assay with IGROV1 ovarian, 101%; with OVCAR-3 ovarian, 101%; in the assay on HS 578T breast it was 99.3%. Moreover, the growth in the assay with NCI/ADR-RES ovarian was 99.9%.
